High-throughput results from PubChem.
This is a sample that favours compounds with a hit; in the whole collection about 6.5% have one here.
HCMV antiviral: human cytomegalovirus inhibition; 410,000 compounds, 4.5% hits; HFF cells, HCMV-luciferase reporter, 72 h; stronger effect = lower value; AID 1259415; activity change, negative = inhibition, % at 57.5 µM; in the data active means activity change below about -60%; inconclusive means no clear call, values can overlap the other calls; inactive means above about -39%
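Screen run at 2 compound doses on HFFs infected with reporter HCMV, MOI 1 PFU/cell. Luciferase activity from cell lysates at 72 h post infection gave inhibition relative to buffer-only and Salinomycin wells.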
Vaccinia Venus: vaccinia inhibition (Venus reporter) | Vaccinia virus Venus reporter expression, fluorescence | Potency, µM (titrated, usually from 36.5 µM), for inactives: at the highest dose activity change, negative = inhibition, hits mostly inhibitors | 330,000 compounds, 0.46% hits | AID 720580; calls by dose curve; tested in A549 cells; further: potency means the concentration at half of the fitted maximal effect; nearly all actives have a fitted effect of over 30% in size
VACV mCherry inh: vaccinia inhibition (mCherry reporter); Potency, µM (top dose mostly 36.5 µM), for the others: at the highest dose activity change, negative = inhibition, most hits filed as inhibitors; 310,000 compounds, 0.63% hits; Vaccinia virus mCherry reporter infection, fluorescence; calls by dose curve; tested in A549 cells; further: potency means the concentration at half of the fitted maximal effect; nearly all actives have a fitted effect of over 35% in size
MARV entry inh: Marburg virus entry inhibition | Potency, µM (top dose mostly 37.8 µM), for the others: top-dose activity change, negative = inhibition, hits mostly inhibitors | Marburg virus pseudotyped entry inhibition, cell reporter | 300,000 compounds, 1.8% hits | AID 540276; calls by dose curve; tested in HEK293 cells; further: potency means the concentration at half of the fitted maximal effect
LASV entry inh: Lassa virus entry inhibition. Lassa virus pseudotype entry inhibition, cell reporter. Potency, µM (series often up to 37.9 µM), without a hit: at the highest dose activity change, negative = inhibition, hits mostly inhibitors. 300,000 compounds, 1.2% hits; calls by dose curve; tested in HEK293 cells; further: potency means the concentration at half of the fitted maximal effect; nearly all actives have a fitted effect of over 50% in size
FMDV inh: blocks foot and mouth disease virus; 410,000 compounds, 1.2% hits; Potency, µM (series often up to 57.9 µM), inactives show at the top dose activity change, negative = inhibition, actives largely listed as inhibitors; FMDV antiviral cell-based qHTS; calls by dose curve; tested in HEK293T cells; further: read-out not given here; potency means the concentration at half of the fitted maximal effect; nearly all actives have a fitted effect of over 45% in size
* marks the source's active call; other numbers are inactive results; [ ] = another dose, or the depositor's remark. On the % scale 0 is the no-effect control and ±100 the full control effect.

Screening CN(C)S(=O)(=O)c1ccc(C(=O)Nc2cc(S(=O)(=O)Nc3ccccc3Cl)ccc2N2CCCCC2)cc1 returned HCMV antiviral -27, Vaccinia Venus -6%, VACV mCherry inh -16%, MARV entry inh -11%, LASV entry inh 5.2µM* and FMDV inh 6%.
For CNC(=S)N/N=C/c1ccc(N(C)C)cc1 the results were HCMV antiviral 15, Vaccinia Venus -13%, VACV mCherry inh inactive, MARV entry inh -26%, LASV entry inh 1% and FMDV inh 52%.
CCN(CC)c1ccc(C2C(C(=O)Nc3ccccc3C)=C(C)Nc3ncnn32)cc1 (centres undefined) was read as HCMV antiviral 13, Vaccinia Venus -10%, VACV mCherry inh -6%, LASV entry inh -8%[46.1 µM] and FMDV inh -4%.
For Cc1cc(NC(=O)c2cccc(COc3ccc(Br)cc3)c2)no1 the results were HCMV antiviral 127, Vaccinia Venus -25%, VACV mCherry inh inactive, MARV entry inh 7.3µM*, LASV entry inh 13µM* and FMDV inh -25%.
`Cc1csc(NC(=O)/C=C/c2ccc3c(c2)OCO3)n1` gave HCMV antiviral 9, Vaccinia Venus -26%, VACV mCherry inh -13%, MARV entry inh 4.5µM*, LASV entry inh inconclusive and FMDV inh -51%.
Screening O=C(Oc1c(CN2CCOCC2)cc(Cl)c2cccnc12)c1ccccc1Cl returned HCMV antiviral -98*, Vaccinia Venus 5.6µM*, VACV mCherry inh 3.5µM*, MARV entry inh inconclusive, LASV entry inh inconclusive and FMDV inh -19%.
Fc1ccc(-c2csc3ncnc(N4CCN(c5ccccc5)CC4)c23)cc1 was read as HCMV antiviral -62*, Vaccinia Venus -5%, VACV mCherry inh -20%, MARV entry inh inconclusive, LASV entry inh inconclusive and FMDV inh -29%.
`CCn1cc(CN2CCCC(CO)(Cc3ccc(F)cc3)C2)c2ccccc21` (centres undefined) gave HCMV antiviral -64*, Vaccinia Venus -3%, VACV mCherry inh inconclusive, MARV entry inh inconclusive, LASV entry inh -24%[46.1 µM] and FMDV inh -22%.
For CCOc1ccc(CCN2C(=S)N([C@@H](Cc3ccccc3)CN3CCC[C@@H]3CN3C(=S)NC[C@@H]3Cc3ccc(O)cc3)C[C@@H]2CC(C)C)cc1 the results were HCMV antiviral 1, Vaccinia Venus -26%, VACV mCherry inh -15% and FMDV inh -19%.
Screening CCSc1ncc(Cl)c(C(=O)Nc2nc3ccc(OC)cc3s2)n1 returned HCMV antiviral -15, Vaccinia Venus -10%, VACV mCherry inh -21%, MARV entry inh 19%[46.1 µM], LASV entry inh 23%[46.1 µM] and FMDV inh -18%.
For COc1cccc(NC(=O)COC(=O)c2cc(S(=O)(=O)N3CCOCC3)ccc2C)c1 the results were HCMV antiviral 22, Vaccinia Venus -21%, VACV mCherry inh inactive, MARV entry inh 18µM*, LASV entry inh -18% and FMDV inh -9%.
COc1cccc(NC(=O)N(Cc2cn(C)c3ccccc23)C2CCCCC2)c1 was read as HCMV antiviral -104*, Vaccinia Venus -22%, VACV mCherry inh -21%, MARV entry inh 2%[46.1 µM], LASV entry inh inconclusive and FMDV inh 19%.
COc1ccc(OC)c(/C=N/NC(=O)CNC(=O)c2ccc(S(=O)(=O)N3CCOCC3)cc2)c1 was read as HCMV antiviral inconclusive, Vaccinia Venus -10%, VACV mCherry inh -21%, MARV entry inh -4%, LASV entry inh inconclusive and FMDV inh -8%.
Screening COc1ccc(S(=O)(=O)N2CCOCC2)cc1NC(=O)CSc1nnnn1C1CC1 returned HCMV antiviral -60*, Vaccinia Venus -13%, VACV mCherry inh -21%, MARV entry inh 12%, LASV entry inh 7% and FMDV inh 7%.
For Cc1ccc(C=Nc2ccccc2C#N)s1 the results were HCMV antiviral -2, Vaccinia Venus -7%, VACV mCherry inh -8%, MARV entry inh 1%, LASV entry inh 3% and FMDV inh 28%.
Screening COc1ccccc1C(=O)N/C(=C\c1cn(S(=O)(=O)N(C)C)c2ccccc12)C(=O)N1CCOCC1 returned HCMV antiviral 33 and FMDV inh -19%.
For C[C@@H](C(=O)OCC(=O)NCCc1ccc(S(N)(=O)=O)cc1)N1C(=O)C2CCCCC2C1=O (some centres undefined) the results were HCMV antiviral -80* and FMDV inh -3%.
Screening COc1ccc(/C=c2\[nH]c(=O)/c(=C/c3ccc(OC)c(OC)c3)[nH]c2=O)cc1OC returned Vaccinia Venus -9% and VACV mCherry inh 24%.
CCOC(=O)c1cnc(SCc2ccccc2)nc1N was read as HCMV antiviral 25, Vaccinia Venus -11%, VACV mCherry inh -4%, MARV entry inh inconclusive and LASV entry inh -5%.
Screening Cc1nc(S(=O)(=O)Cc2ccc(Cl)cc2)nc2c1CCC2 returned HCMV antiviral inconclusive, Vaccinia Venus 3%, VACV mCherry inh 6%, MARV entry inh 29%[46.1 µM], LASV entry inh 13% and FMDV inh 0%.
Screening CCOC(=O)N1C(=O)[C@@](c2ccc(Cl)cc2)(C(C)C)N1C(=O)OCC returned HCMV antiviral 44, Vaccinia Venus 13µM*, VACV mCherry inh inconclusive and FMDV inh inconclusive.
CC(C)Cn1c(SCC(=O)N2CCN(S(=O)(=O)c3ccccc3)CC2)nc2ccccc21 was read as HCMV antiviral -68*, Vaccinia Venus -12%, VACV mCherry inh -4%, MARV entry inh inconclusive and LASV entry inh -12%.
Screening CCC(CC)C(=O)N1c2ccc(F)cc2CCC1C (centres undefined) returned HCMV antiviral -33, Vaccinia Venus -5%, VACV mCherry inh -16%, MARV entry inh 2%, LASV entry inh 13% and FMDV inh -13%.
For COc1cccc(NC(=O)CCC2CCN(C(=O)c3cncs3)CC2)c1 the results were HCMV antiviral 10, Vaccinia Venus -3%, VACV mCherry inh -5%, MARV entry inh inconclusive, LASV entry inh -1% and FMDV inh -28%.
`COc1ccc(N2CC(C(=O)N/N=C/c3c[nH]c4ccccc34)CC2=O)cc1` (centres undefined) gave HCMV antiviral -21, Vaccinia Venus -9%, VACV mCherry inh inactive, MARV entry inh 8%[46.1 µM], LASV entry inh -10% and FMDV inh -23%.
COc1ccccc1S(=O)(=O)N(C)C[C@H]1Oc2cc(C#CCC3CCCC3)ccc2S(=O)(=O)N([C@H](C)CO)C[C@H]1C was read as HCMV antiviral -11, Vaccinia Venus -26%, VACV mCherry inh -18% and FMDV inh 17%.
Screening COc1cc(NC(=O)c2ccco2)ccc1NC(=O)c1ccccc1Cl returned HCMV antiviral inconclusive, Vaccinia Venus -28%, MARV entry inh inconclusive, LASV entry inh 13µM* and FMDV inh 12%.
Screening COc1ccc(C=O)cc1COc1ccc([N+](=O)[O-])c(C)c1 returned HCMV antiviral -22, Vaccinia Venus -7%, VACV mCherry inh -3%, MARV entry inh -23%[46.1 µM], LASV entry inh 31%[46.1 µM] and FMDV inh 0%.
`Cc1ccccc1-c1nc(-c2ccc(NC(=O)c3ccc4c(c3)OCO4)cc2)no1` gave HCMV antiviral -79*, MARV entry inh inconclusive, LASV entry inh inconclusive and FMDV inh 11%.
